SIRT5 inh: blocks human SIRT5 desuccinylation of peptide; 330,000 tested, 1.1% active; inhibition, % at 15 µM; Purified SirT5, succinyl-peptide AMC, trypsin-coupled fluorescence; Q9NXA8; AID 652115; in the data active = inhibition above about 15%
Target sequence (Q9NXA8 whole entry, looked up): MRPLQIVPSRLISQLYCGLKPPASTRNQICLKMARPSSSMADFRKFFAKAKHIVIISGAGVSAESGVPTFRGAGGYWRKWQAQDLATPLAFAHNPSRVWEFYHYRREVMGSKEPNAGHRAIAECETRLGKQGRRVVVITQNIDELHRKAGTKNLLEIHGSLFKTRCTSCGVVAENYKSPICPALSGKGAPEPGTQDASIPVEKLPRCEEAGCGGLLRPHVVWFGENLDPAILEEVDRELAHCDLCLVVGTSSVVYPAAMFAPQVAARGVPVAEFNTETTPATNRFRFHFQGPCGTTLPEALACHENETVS
Casp6 inh: blocks human caspase-6 cleavage activity; P55212; purified caspase-6, Z-VEID-R110 cleavage fluorescence; inhibition, % at 12.5 µM; 350,000 tested, 0.53% active;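 active = mean inhibition across replicates at least about 35%, with every replicate also reaching that limit, limit read from the data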
Target sequence (P55212 24-179 limits assumed): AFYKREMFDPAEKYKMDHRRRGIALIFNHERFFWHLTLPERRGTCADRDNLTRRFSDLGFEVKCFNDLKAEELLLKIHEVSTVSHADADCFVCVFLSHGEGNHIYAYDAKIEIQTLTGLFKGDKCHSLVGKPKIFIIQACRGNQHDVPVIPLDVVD
Target sequence (P55212 194-293 limits assumed): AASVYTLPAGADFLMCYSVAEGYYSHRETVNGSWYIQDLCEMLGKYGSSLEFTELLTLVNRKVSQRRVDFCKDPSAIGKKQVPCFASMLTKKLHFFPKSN
ARNT TACC3 PPI: ARNT/TACC3 interaction disruption. Q9Y6A5. inhibition, % at 9.99 µM. 390,000 tested, 0.66% active. AlphaScreen His-ARNT PAS-B/GST-TACC3 binding, luminescence; TACC3 fragment carries E629A point mutation;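 active = mean inhibition of replicates at least 50% and at least half of replicates each reaching 50%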
PfHsp90 yeast 2: reduces growth (ATP signal) of yeast expressing P. falciparum Hsp90; S. cerevisiae expressing PfHsp90, BacTiter-Glo ATP, 48 h; yeast lacking PDR1 and PDR3 efflux regulators; AID 504621; 310,000 tested, 0.32% active; inhibition, % at 9.4 µM;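 active = every replicate shows inhibition above about 80%, whatever the replicate mean, limit read from the data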
NSD2 inh: NSD2 (human) methyltransferase inhibition; O96028; inhibition, % at 12.5 µM; 310,000 tested, 0.54% active; NSD2 peptide methylation, AlphaScreen, 120 min; in the data active = inhibition above about 50%
Of the large screens only hits and unclear results are named; the others gave an inactive call; ! = repeats disagree. In the library only some 2.1% were active in any assay of this set; here they are far more common.

C=CCc1c(C)nc(C)nc1N/N=C/c1ccccc1O	ARNT TACC3 PPI 64.3 (no result: SIRT5 inh, Casp6 inh)
CNC[C@H]1Oc2c(NS(=O)(=O)c3ccc(C)cc3)cccc2C(=O)N([C@@H](C)CO)C[C@@H]1C	none (no result: PfHsp90 yeast 2, NSD2 inh)
Cc1cc(N/N=C/c2ccc(O)cc2O)nc(N2CCOCC2)n1	none
Cc1ccc(S(=O)(=O)N(C(=O)c2ccncc2)c2ccc(OC(=O)c3ccncc3)cc2)cc1	PfHsp90 yeast 2 95 (no result: SIRT5 inh, Casp6 inh)
Cc1csc(NC(=O)c2ccco2)c1C(=O)c1ccccc1	none
O=C(C[C@H]1C[C@H](C(=O)N2CCOCC2)[C@@]2(CCC3CCCC3)c3[nH]c4cc(-c5ccco5)ccc4c3CCN2C1=O)NCc1ccco1	SIRT5 inh 28.1 (no result: NSD2 inh)
COc1ccc(S(=O)(=O)N(C)C[C@H]2Oc3cc(C#CC4CC4)ccc3S(=O)(=O)N([C@@H](C)CO)C[C@H]2C)cc1	SIRT5 inh 22 (no result: PfHsp90 yeast 2, NSD2 inh)
CN(C)c1ccc(O)c2c1CC1CC3[C@@H](N(C)C)C(=O)C(C(N)=O)C(=O)[C@]3(O)C(=O)C1C2=O (stereo partly specified)	ARNT TACC3 PPI 59.7 (no result: NSD2 inh)
O=C(COC(=O)c1cc(-c2cccc3ccccc23)nc2ccccc12)NC1CCS(=O)(=O)C1 (stereo unspecified)	none
C/C(=N/Nc1ccccc1[N+](=O)[O-])c1ccc([N+](=O)[O-])cc1	none
COc1ccccc1C1C2=C(N=c3s/c(=C/c4cccc(OCC(=O)O)c4)c(=O)n31)c1ccccc1CC2 (stereo unspecified)	Casp6 inh 38
Cc1nc2ccc(NS(=O)(=O)c3ccc(F)cc3F)cc2s1	none
COCC#Cc1cnc2c(c1)C(=O)N([C@H](C)CO)C[C@@H](C)[C@@H](CN(C)C(=O)NC1CCCC1)O2	none (no result: PfHsp90 yeast 2, NSD2 inh)
CCOc1cc(C(=O)NC(CC(=O)O)c2ccc(OC3CCCC3)cc2)cc(OCC)c1OCC (stereo unspecified)	SIRT5 inh 24
CCOCCCNC(=O)C1CCN(S(=O)(=O)c2ccc3nc4c(c(C(=O)O)c3c2)CCCCC4)CC1	none
Cc1[nH]c(=O)[nH]c(=O)c1/C=N/NC(=O)[C@@H](NC(=O)OC(C)(C)C)C(C)C	ARNT TACC3 PPI 47 (no result: SIRT5 inh, Casp6 inh)
Cc1ccc(C(=O)O/N=C(\c2ccccc2)c2cccnc2)cc1	SIRT5 inh 33
CC1CCCCN1CCCNC(=O)Cn1c(=O)c2cccn2c2ccccc21 (stereo unspecified)	SIRT5 inh 21
CCC1=NN(C(=O)c2ccccc2O)C(O)(c2ccccc2)C1 (stereo unspecified)	Casp6 inh 71.9
O=C(CSc1n[nH]c(=O)n1Cc1ccco1)Nc1ccccc1	SIRT5 inh 15.1 (no result: ARNT TACC3 PPI, PfHsp90 yeast 2)
CC=Cc1ccc2n(c1=O)C[C@H]1[C@H](CO)[C@@H](C(=O)OC)N(C(C)=O)[C@@H]21 (mixture of isomers)	none (no result: PfHsp90 yeast 2, NSD2 inh)
CC1CC(C)C(=NNC(N)=O)C(C(O)CC2CCC(=O)NC2=O)C1 (stereo unspecified)	PfHsp90 yeast 2 114
CNC[C@H]1Oc2ccc(NC(=O)Nc3ccc4c(c3)OCO4)cc2CC(=O)N([C@H](C)CO)C[C@@H]1C	none (no result: PfHsp90 yeast 2, NSD2 inh)
CO[C@H]1CN(C)C(=O)c2cc(NC(=O)c3nc4ccccc4s3)ccc2OC[C@H](C)NC[C@H]1C	SIRT5 inh 1.9 (no result: PfHsp90 yeast 2, NSD2 inh)
COc1ccccc1C#Cc1ccc([C@@H]2[C@@H](C#N)N(C(=O)C3CC3)[C@H]2CO)cc1	none (no result: PfHsp90 yeast 2, NSD2 inh)
O=C(Cn1cncn1)N/N=C/c1ccccc1O	ARNT TACC3 PPI 78.5
C[C@@H]1CCCCO[C@@H](CN(C)C(=O)C2CCCCC2)[C@@H](C)CN([C@H](C)CO)C(=O)c2cc(NC(=O)Nc3ccc(F)cc3)ccc2O1	none (no result: PfHsp90 yeast 2, NSD2 inh)
Cc1[nH]c(=O)[nH]c(=O)c1/C=N/NC(=O)CCNC(=O)OC(C)(C)C	none
C[C@@H]1CN([C@H](C)CO)S(=O)(=O)c2ccc(C3=CCCC3)cc2O[C@@H]1CN(C)C(=O)C1CCOCC1	none (no result: PfHsp90 yeast 2, NSD2 inh)
CC1CCN(C(=O)Cn2cc3c(n2)CCCC3)CC1	ARNT TACC3 PPI 46.8 (no result: SIRT5 inh, NSD2 inh)
O=C(C[C@H]1C[C@H](C(=O)N2CCOCC2)[C@@]2(CCC3CCCC3)c3[nH]c4cc(-c5ccco5)ccc4c3CCN2C1=O)NCCC1=CCCCC1	none (no result: SIRT5 inh, Casp6 inh, NSD2 inh)
CCCNC(=O)C1(C)CCN(C(=O)C2(c3ccc(Cl)cc3)CCCC2)C1 (stereo unspecified)	none (no result: SIRT5 inh, ARNT TACC3 PPI, PfHsp90 yeast 2)
Cc1ccc2[nH]c3ccccc3c(=O)c2c1	none
O=C(NNS(=O)(=O)c1ccc(F)cc1)c1ccccc1F	Casp6 inh 46.0
COc1cccc(C2CC(c3ccc(Br)cc3)=NN2C(=O)c2ccncc2)c1OC (stereo unspecified)	SIRT5 inh 112
CO[C@@H]1CN(C)C(=O)c2ccc(NS(C)(=O)=O)cc2OC[C@@H](C)N(Cc2nccs2)C[C@H]1C	SIRT5 inh 20.0 (no result: PfHsp90 yeast 2, NSD2 inh)
CS(=O)(=O)N(CC(=O)N1CCCCCC1)c1ccccc1	none (no result: SIRT5 inh, Casp6 inh)
O=C(Nc1ccccc1N1CCOCC1)c1ccc([N+](=O)[O-])s1	PfHsp90 yeast 2 103
COc1cc(/C=N/NC(=O)c2cc(C3CC3)[nH]n2)cc(OC)c1OC	none (no result: NSD2 inh)
C[C@@H]1CCCCO[C@@H](CN(C)C(=O)c2ccncc2)[C@H](C)CN([C@H](C)CO)C(=O)c2cc(NS(=O)(=O)c3ccc(F)cc3)ccc2O1	none (no result: PfHsp90 yeast 2, NSD2 inh)
Cc1c(N=Cc2cc(Br)cc(Br)c2O)cccc1C(=O)O	PfHsp90 yeast 2 102.5
CCOCCCNC(=O)c1ccc2c(c1)N=C(CC)c1cc(Br)ccc1S2	SIRT5 inh 16.9
CO[C@@H]1CN(C)C(=O)c2cc(NS(=O)(=O)c3ccc(F)cc3)ccc2OC[C@H](C)NC[C@@H]1C	none (no result: PfHsp90 yeast 2, NSD2 inh)
Cc1oc(-c2ccc(Cl)cc2)nc1CN1CCCC(C(=O)N2CCOCC2)C1 (stereo unspecified)	SIRT5 inh 22
CN1c2ccc(-c3ccccc3F)cc2[C@@H]2[C@@H](CCN2S(=O)(=O)c2ccccc2)[C@@H]1CO	none (no result: PfHsp90 yeast 2, NSD2 inh)
C[C@@H]1CN([C@@H](C)CO)C(=O)CCCn2nncc2CO[C@H]1CN(C)S(=O)(=O)c1ccc2c(c1)OCCCO2	SIRT5 inh 20! (no result: PfHsp90 yeast 2, NSD2 inh)
CCCn1c(=O)c2sccc2n2c(CCCC(=O)NCc3cccnc3)nnc12	none
O=C(Cn1cncn1)NCCC(c1ccccc1)c1ccccc1	none (no result: NSD2 inh)
CCC1=NN(C(=O)c2ccc(Cl)cc2)C(O)(c2ccc(C)cc2)C1 (stereo unspecified)	Casp6 inh 47.9
O=C(Nc1ccc(Cl)cc1)N1C[C@H]2[C@@H](c3ccccc31)[C@@H](CO)N2CC1CCCC1	none (no result: PfHsp90 yeast 2, NSD2 inh)
COc1ccc(S(=O)(=O)Nc2cccc3c2O[C@@H](CN(C)S(=O)(=O)c2c(C)noc2C)[C@H](C)CN([C@@H](C)CO)C3=O)cc1	none (no result: PfHsp90 yeast 2, NSD2 inh)
CCOC(=O)C1=NS(=O)(=O)NC(C)=C1	Casp6 inh 36 (no result: NSD2 inh)
CN(C(=O)c1cccc(N2C(=O)C3C4C=CC(C4)C3C2=O)c1)C1CCCCC1 (stereo unspecified)	none
C/C=C/c1ccccc1[C@H]1[C@@H](CO)N(C(=O)CN2CCOCC2)[C@H]1C#N	none (no result: ARNT TACC3 PPI, PfHsp90 yeast 2, NSD2 inh)
O=C(/C=C/c1cccc([N+](=O)[O-])c1)c1ccc([N+](=O)[O-])o1	PfHsp90 yeast 2 125 (no result: SIRT5 inh, NSD2 inh)
COc1ccc(/C=C/C(=O)NNC(=O)c2cc(C)oc2C)cc1	SIRT5 inh 23 (no result: PfHsp90 yeast 2)
O=C(NNC(=O)c1ccccc1Br)c1ccc2nc[nH]c2c1	Casp6 inh 47
O=C(O)CCCCCNS(=O)(=O)c1cccc2c1C(=O)c1ccccc1C2=O	ARNT TACC3 PPI 57.7 (no result: SIRT5 inh)
Cc1ccc2nc(-c3ccc(NS(=O)(=O)c4ccc(F)cc4)cc3)sc2c1	PfHsp90 yeast 2 109 (no result: SIRT5 inh, Casp6 inh)
